According to PubChem BioAssay (Tox21):
Several values for one entry are separate records, joined by “and”; a condition that tells them apart may be missing. Equal entries are not always repeated. Results filed as inconclusive are left out. Some structures have more than one record in an assay (separate samples or runs), and their calls can disagree. Activity calls are given as the source filed them. Unless noted, calls come from the whole dose curve; as a rule, active = well fitted curve in the direction sought with a large enough effect in the repeat runs; inconclusive = weak or mixed curves; inactive = no such curve, though single readings can be large; an effect the other way counts as inactive or inconclusive.

How the values were obtained:
[1] = target: Thyrotropin receptor (Homo sapiens) (UniProt P16473); experiment: qHTS assay to identify small molecule agonists of the thyroid stimulating hormone receptor (TSHR) signaling pathway (AID 1224843; calls by dose curve; note: nearly all actives have a fitted effect of over 45% in size; note: potency is the fitted concentration of half-maximal effect)
Summary of the method: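 HEK293/TSHR, 800 cells/well; cpd 30 min RT; add cAMP-d2 + anti-cAMP-cryptate, 1 h RT; fluorescence read on plate reader. 15-pt titration, n=3.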

[2] = qHTS assay to identify small molecule agonists of the hypoxia (HIF-1) signaling pathway - cell viability counter screen (AID 1224844; calls by dose curve; note: nearly all actives have a fitted effect of over 50% in size; note: potency is the fitted concentration of half-maximal effect)
Summary of the method: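 Viability counter screen: HRE-bla ME-180 cells plated 5 hrs before compound addition, treated 17 hrs at 37C and 5% CO2, then CellTiter-Glo added after the FRET reporter read; luminescence after 30 min.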

[3] = qHTS assay to identify small molecule agonists of H2AX (AID 1224845; active = well fitted activation curve with a large enough effect in the signal ratio in the repeat runs, not every such curve was filed as active; the % refers to the signal ratio)
Summary of the method: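 Wild-type CHO-K1 cells, plated overnight, exposed 3hr at 37C to 15 concentrations (0.76% DMSO final). Lysed, then HTRF anti-pH2AX (S139) cryptate and anti-H2AX-d2 antibodies, 24 hr room temperature; 665/620 nm emission read.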

[4] = qHTS assay to identify small molecule agonists of the hypoxia (HIF-1) signaling pathway (AID 1224846; active = well fitted activation curve with a large enough effect in the signal ratio in the repeat runs, not every such curve was filed as active; the % refers to the signal ratio)
Summary of the method: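 Agonist mode reporter screen. ME-180 cells stably expressing bla under HRE control received test compounds in DMSO for 17 hrs (37C, 5% CO2), and beta-lactamase activity was then detected with the CCF4-AM FRET substrate.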

[5] = qHTS assay to identify small molecule agonists of H2AX - cell viability counter screen (AID 1224847; calls by dose curve; note: nearly all actives have a fitted effect of over 30% in size; note: potency is the fitted concentration of half-maximal effect)
Summary of the method: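 CHO-K1 cells plated overnight at 37C, then exposed 3 h at 37C to compounds at 15 concentrations (0.76% DMSO final). Viability by CellTiter-Glo luminescence after 30 min at room temperature.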

[6] = qHTS RealTime-Glo MT Cell Viability Assay in HepG2 cells - 24 hour (AID 1224867); note: nearly all actives have a fitted effect of over 50% in size
Summary of the method: (§1)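 Luminescence read-out: viable HepG2 cells reduce a prosubstrate to a NanoLuc substrate, giving a signal proportional to live cell number. Reads taken at 0, 8, 16, 24, 32 and 40 h of compound exposure at 37 C.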

[7] = qHTS RealTime-Glo MT Cell Viability Assay in HEK293 cells - 32 hour (AID 1224868); note: nearly all actives have a fitted effect of over 50% in size; note: potency is the fitted concentration of half-maximal effect
Summary of the method: (§2)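 Nonlytic real-time viability readout: viable cells convert prosubstrate to NanoLuc substrate, giving luminescence proportional to live cell number. HEK293, 600 cells/well, compound added after 5 h, continuous culture at 37 C.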

[8] = A CellTox Green Cytotoxicity Assay to monitor cytotoxicity in HEK293 cells - 0 hour (AID 1224869); note: nearly all actives have a fitted effect of over 50% in size
Summary of the method: (§3)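 Dead-cell fluorescence measured kinetically: asymmetric cyanine dye, HEK293, 600 cells/well, 5 h settle, 23 nL cpd/DMSO, 37 C, reads 0–40 h every 8 h.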

[9] = qHTS RealTime-Glo MT Cell Viability Assay in HepG2 cells - 40 hour (AID 1224870); note: nearly all actives have a fitted effect of over 50% in size
Summary of the method: (§4)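 HepG2 cells (600/well) mixed with RealTime-Glo MT reagent, settled 5 h at 37 C/5% CO2 before compound addition. Nonlytic NanoLuc luminescence from viable-cell prosubstrate reduction read repeatedly during 40 h treatment at 37 C.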

[10] = A CellTox Green Cytotoxicity Assay to monitor cytotoxicity in HEK293 cells - 40 hour (AID 1224871); note: nearly all actives have a fitted effect of over 45% in size
Summary of the method: as §3

[11] = qHTS RealTime-Glo MT Cell Viability Assay in HEK293 cells - 16 hour (AID 1224872); note: nearly all actives have a fitted effect of over 50% in size; note: potency is the fitted concentration of half-maximal effect
Summary of the method: as §2

[12] = qHTS RealTime-Glo MT Cell Viability Assay in HepG2 cells - 8 hour (AID 1224873); note: nearly all actives have a fitted effect of over 55% in size
Summary of the method: as §4

[13] = qHTS RealTime-Glo MT Cell Viability Assay in HEK293 cells - 40 hour (AID 1224874); details: RealTime-Glo luminescence; max response: stronger effect = lower value; note: nearly all actives have a fitted effect of over 50% in size; note: potency is the fitted concentration of half-maximal effect
Summary of the method: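 600 HEK293 cells per well, dispensed already mixed with RealTime-Glo MT reagents. Compound dosing came 5 h later. The same wells were read for luminescence at 0, 8, 16, 24, 32 and 40 h of exposure at 37 C.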

[14] = A CellTox Green Cytotoxicity Assay to monitor cytotoxicity in HEK293 cells - 24 hour (AID 1224875); note: nearly all actives have a fitted effect of over 45% in size
Summary of the method: as §3

[15] = qHTS RealTime-Glo MT Cell Viability Assay in HepG2 cells - 32 hour (AID 1224877); note: nearly all actives have a fitted effect of over 55% in size
Summary of the method: as §1

[16] = A CellTox Green Cytotoxicity Assay to monitor cytotoxicity in HepG2 cells - 24 hour (AID 1224878); note: nearly all actives have a fitted effect of over 45% in size; note: potency is the fitted concentration of half-maximal effect
Summary of the method: (§5)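 First, HepG2 cells (600/well) mixed with reagent were plated; second, after 5 h at 37 C they received compounds via pintool; third, fluorescence was measured at 0 h through 40 h at 8 h intervals.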

[17] = A CellTox Green Cytotoxicity Assay to monitor cytotoxicity in HepG2 cells - 40 hour (AID 1224879); note: nearly all actives have a fitted effect of over 40% in size; note: potency is the fitted concentration of half-maximal effect
Summary of the method: as §5

[18] = qHTS assay to identify small molecule antagonists of the estrogen related receptor (ERR) signaling pathway from Tox21 library (AID 1224848); note: nearly all actives have a fitted effect of over 50% in size; note: potency is the fitted concentration of half-maximal effect
Summary of the method: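 Compounds dissolved in DMSO are pin-transferred onto ERR reporter cells (2,000 per well) that have settled for 6 h at 37 C. Plates then incubate 18 h at 37 C before ONE-Glo luciferase reagent and a luminescence read 30 min later.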

[19] = qHTS assay to identify small molecule agonists of the estrogen related receptor (ERR) signaling pathway from Tox21 library (AID 1224849; calls by dose curve; note: nearly all actives have a fitted effect of over 15% in size); details: ERR reporter cell line, ONE-Glo luciferase, 18 h
Summary of the method: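 Quantitative HTS in agonist format: NTP ERR cell line, compounds transferred in DMSO after 6 h plating, 18 h incubation at 37 C, ONE-Glo luminescence endpoint.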

[20] = A CellTox Green Cytotoxicity Assay to monitor cytotoxicity in HepG2 cells - 16 hour (AID 1224876); note: nearly all actives have a fitted effect of over 45% in size; note: potency is the fitted concentration of half-maximal effect
Summary of the method: as §5
% is set by controls: 0 for no effect and ±100 for the full control effect.

Thyrotropin receptor (Homo sapiens), sequence (P16473 whole entry, looked up): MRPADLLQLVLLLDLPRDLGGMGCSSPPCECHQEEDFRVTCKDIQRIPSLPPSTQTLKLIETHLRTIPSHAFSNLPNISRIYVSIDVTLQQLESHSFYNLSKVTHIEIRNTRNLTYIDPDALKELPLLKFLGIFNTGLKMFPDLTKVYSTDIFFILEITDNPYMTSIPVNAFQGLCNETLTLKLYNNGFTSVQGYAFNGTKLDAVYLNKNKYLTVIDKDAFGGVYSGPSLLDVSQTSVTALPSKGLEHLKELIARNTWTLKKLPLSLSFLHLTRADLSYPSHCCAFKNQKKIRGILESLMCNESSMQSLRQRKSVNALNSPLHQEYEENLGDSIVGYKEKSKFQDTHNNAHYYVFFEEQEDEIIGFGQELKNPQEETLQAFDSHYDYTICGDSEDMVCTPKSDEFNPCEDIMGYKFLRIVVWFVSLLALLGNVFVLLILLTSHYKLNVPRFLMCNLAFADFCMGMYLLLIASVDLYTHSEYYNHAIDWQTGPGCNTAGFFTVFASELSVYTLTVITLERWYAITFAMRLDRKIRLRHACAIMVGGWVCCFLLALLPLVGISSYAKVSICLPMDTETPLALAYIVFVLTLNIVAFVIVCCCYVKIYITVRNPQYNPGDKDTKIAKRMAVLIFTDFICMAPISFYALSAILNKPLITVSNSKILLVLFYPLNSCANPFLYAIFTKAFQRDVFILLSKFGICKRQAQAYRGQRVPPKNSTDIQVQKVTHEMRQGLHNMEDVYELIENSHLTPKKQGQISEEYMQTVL

CCCCC(CC)COC(=O)c1ccc(N(C)C)cc1 (centres undefined)
inactive: Potency [1] | Potency [2] | outcome [3] | Potency [4] | Potency [5] | Potency [6] | Potency [7] | Potency [8] | Potency [9] | Potency [10] | Potency [11] | Potency [12] | max response [13] -14.3% and -13.1% and -14.9% | Potency [14] | Potency [15] | Potency [16] | Potency [17]

CCC(C)OC(=O)c1ccc(O)cc1 (centres undefined)
active: activity change, positive = activation ([19]; at 92.4 µM (top of the series)) 6.7%
inactive: Potency [1] | Potency [2] | outcome [3] | Potency [4] | Potency [5] | Potency [18] | Potency [6] | Potency [8] | Potency [10] | Potency [12] | Potency [14] | Potency [20] | Potency [15]

C#C[C@]1(O)CC[C@H]2[C@@H]3CCc4cc(OC)ccc4[C@H]3CC[C@@]21C
inactive: Potency [2] | Potency [4] | Potency [18] | Potency [6] | Potency [8] | Potency [12] | Potency [14] | Potency [15]
active: Potency [1] 19.3 µM | Potency [5] 45 µM | Potency [7] 24.5 µM and 19 µM | Potency [13] 24.5 µM and 19 µM

CC(C)=CCCC(C)CCO (centres undefined)
inactive: Potency [1] | Potency [2] | outcome [3] | Potency [4] | Potency [5] | Potency [7] | Potency [8] | Potency [9] | Potency [10] | Potency [11] | Potency [12] | max response [13] -3.95% and 4.54% | Potency [14] | Potency [15] | Potency [16] | Potency [17]

Nc1ncn([C@@H]2O[C@H](CO)[C@@H](O)[C@H]2O)c(=O)n1
active: Potency [2] 13.8 µM | Potency [18] 864 nM and 1.19 µM
inactive: Potency [1] | outcome [3] | Potency [5] | activity change, positive = activation ([19]; at 42.5 µM (top of the series)) -50.1% | activity change, positive = activation ([19]; at 92.4 µM (top of the series)) -55.9% | Potency [6] | Potency [7] | Potency [8] | Potency [10] | Potency [11] | Potency [12] | max response [13] -27.7% and 4.66% | Potency [14] | Potency [20] | Potency [15] | Potency [16] | Potency [17]

Nc1ncnc2nc[nH]c12
inactive: Potency [1] | Potency [2] | outcome [3] | Potency [18] | Potency [6] | Potency [7] | Potency [8] | Potency [10] | Potency [11] | Potency [12] | max response [13] 0.881% and 2.65% | Potency [14] | Potency [20] | Potency [15] | Potency [16] | Potency [17]

CC(CCC(=O)O)(c1ccc(O)cc1)c1ccc(O)cc1
inactive: Potency [1] | Potency [2] | outcome [3] | Potency [5] | Potency [18] | Potency [6] | Potency [7] | Potency [8] | Potency [9] | Potency [10] | Potency [11] | Potency [12] | max response [13] -1.02% and 0.133% | Potency [14] | Potency [15] | Potency [16] | Potency [17]

CN(C)c1nc(N(C)C)nc(N(C)C)n1
inactive: Potency [1] | Potency [2] | outcome [3] | Potency [5] | Potency [7] | Potency [8] | Potency [9] | Potency [10] | Potency [11] | Potency [12] | max response [13] -18.5% and -1.64% | Potency [14] | Potency [20] | Potency [15] | Potency [16] | Potency [17]

OC[C@H]1O[C@@H]2O[C@H]3[C@H](O)[C@@H](O)[C@@H](O[C@H]4[C@H](O)[C@@H](O)[C@@H](O[C@H]5[C@H](O)[C@@H](O)[C@@H](O[C@H]6[C@H](O)[C@@H](O)[C@@H](O[C@H]7[C@H](O)[C@@H](O)[C@@H](O[C@H]8[C@H](O)[C@@H](O)[C@@H](O[C@H]1[C@H](O)[C@H]2O)O[C@@H]8CO)O[C@@H]7CO)O[C@@H]6CO)O[C@@H]5CO)O[C@@H]4CO)O[C@@H]3CO
inactive: Potency [1] | Potency [2] | outcome [3] | Potency [4] | Potency [5] | Potency [7] | Potency [8] | Potency [10] | Potency [11] | Potency [12] | max response [13] 3.33% | Potency [14] | Potency [20] | Potency [15] | Potency [16] | Potency [17]

c1ccncc1
inactive: Potency [1] | Potency [2] | outcome [3] | Potency [4] | Potency [5] | Potency [7] | Potency [8] | Potency [9] | Potency [10] | Potency [11] | Potency [12] | max response [13] 5.95% and 4.64% | Potency [14] | Potency [20] | Potency [15] | Potency [16] | Potency [17]

COc1ccc(C(=O)CC(=O)c2ccc(C(C)(C)C)cc2)cc1
inactive and 75.6 nM (active): Potency [16]
inactive: Potency [1] | Potency [2] | outcome [3] | Potency [4] | Potency [5] | Potency [6] | Potency [8] | Potency [9] | Potency [10] | Potency [12] | max response [13] -14% | Potency [14] | Potency [15]
active: Potency [13] 29.6 µM
inactive and 67.4 nM (active): Potency [20] | Potency [17]
29.6 µM (active) and inactive: Potency [7] | Potency [11]
